The campaign covered roughly 5,500 compounds. About 2,000 (36%) were called active. Another 18% or so got no clear call; they are omitted. Cut-off read from the data, not from the text of the source: active = normalized growth mostly below about 0.91 (no sharp cut-off); inconclusive = no clear call, values can overlap the other calls; inactive = mostly above about 0.92. The list shows a part of the results.
Assay: chemical genetic growth profiling, strain panel (AID 1159580);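 note: tested at 20 µM; growth read once vehicle control cultures reached saturation at 30 °C; 1 = growth at the plate median or of vehicle wells; lower values mean less growth of the strain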
Conditions: growth OD
[1] = S. cerevisiae deletion strains, locus YBR021W, strain FUR4, active compounds read low
[2] = S. cerevisiae deletion strains, locus YBR229C, strain ROT2, active compounds read low
[3] = S. cerevisiae deletion strains, locus YCL029C, strain bik1, active compounds read low
[4] = S. cerevisiae deletion strains, locus YDL035C, strain GPR1, active compounds read low
[5] = S. cerevisiae deletion strains, locus YDL074C, strain BRE1, active compounds read low
[6] = S. cerevisiae deletion strains, locus YDL101C, strain DUN1, active compounds read low
[7] = S. cerevisiae deletion strains, locus YDL134C, strain PPH21, active compounds read low
[8] = S. cerevisiae deletion strains, locus YDL185W, strain tfp1, active compounds read low
[9] = S. cerevisiae deletion strains, locus YDL192W, strain arf1, active compounds read low
[10] = S. cerevisiae deletion strains, locus YDR101C, strain arx1, active compounds read low
[11] = S. cerevisiae deletion strains, locus YDR162C, strain NBP2, active compounds read low
[12] = S. cerevisiae deletion strains, locus YDR318W, strain mcm21, active compounds read low
[13] = S. cerevisiae deletion strains, locus YDR388W, active compounds read low
[14] = S. cerevisiae deletion strains, locus YDR502C, strain sam2, active compounds read low
[15] = S. cerevisiae deletion strains, locus YEL061C, strain CIN8, active compounds read low
[16] = S. cerevisiae deletion strains, locus YER110C, active compounds read low
[17] = S. cerevisiae deletion strains, locus YER155C, strain BEM2, active compounds read low
[18] = S. cerevisiae deletion strains, locus YER167W, strain BCK2, active compounds read low
[19] = S. cerevisiae deletion strains, locus YGL078C, strain dbp3, active compounds read low
[20] = S. cerevisiae deletion strains, locus YGL086W, strain mad1, active compounds read low
[21] = S. cerevisiae deletion strains, locus YGL248W, strain PDE1, active compounds read low
[22] = S. cerevisiae deletion strains, locus YGR078C, strain PAC10, active compounds read low
[23] = S. cerevisiae deletion strains, locus YGR135W, strain pre9, active compounds read low
[24] = S. cerevisiae deletion strains, locus YGR252W, strain gcn5, active compounds read low
[25] = S. cerevisiae deletion strains, locus YHR030C, strain SLT2, active compounds read low
[26] = S. cerevisiae deletion strains, locus YHR079C, strain IRE1 (second series), active compounds read low
[27] = S. cerevisiae deletion strains, locus YHR094C, strain hxt1, active compounds read low
[28] = S. cerevisiae deletion strains, locus YHR129C, strain ARP1, active compounds read low
[29] = S. cerevisiae deletion strains, locus YHR200W, strain rpn10, active compounds read low
[30] = S. cerevisiae deletion strains, locus YIL066C, strain RNR3, active compounds read low
[31] = S. cerevisiae deletion strains, locus YIL073C, strain SPO22, active compounds read low
[32] = S. cerevisiae deletion strains, locus YIL125W, strain kgd1, active compounds read low
[33] = S. cerevisiae deletion strains, locus YIR030C, strain dcg1, active compounds read low
[34] = S. cerevisiae deletion strains, locus YJL095W, strain BCK1, active compounds read low
[35] = S. cerevisiae deletion strains, locus YJL134W, strain LCB3, active compounds read low
[36] = S. cerevisiae deletion strains, locus YJL168C, strain set2, active compounds read low
[37] = S. cerevisiae deletion strains, locus YJL187C, strain SWE1 (second series), active compounds read low
[38] = S. cerevisiae deletion strains, locus YKL009W, strain mrt4, active compounds read low
[39] = S. cerevisiae deletion strains, locus YKL068W, active compounds read low
[40] = S. cerevisiae deletion strains, locus YKL085W, strain MDH1 (second series), active compounds read low
[41] = S. cerevisiae deletion strains, locus YKL085W, strain MDH1, active compounds read low
[42] = S. cerevisiae deletion strains, locus YKL190W, strain CNB1, active compounds read low
[43] = S. cerevisiae deletion strains, locus YKR001C, strain vps1, active compounds read low
[44] = S. cerevisiae deletion strains, locus YLR039C, strain RIC1, active compounds read low
[45] = S. cerevisiae deletion strains, locus YLR058C, strain SHM2, active compounds read low
[46] = S. cerevisiae deletion strains, locus YLR102C, strain apc9, active compounds read low
[47] = S. cerevisiae deletion strains, locus YLR268W, strain sec22, active compounds read low
[48] = S. cerevisiae deletion strains, locus YLR342W, strain FKS1 (second series), active compounds read low
[49] = S. cerevisiae deletion strains, locus YLR371W, strain rom2, active compounds read low
[50] = S. cerevisiae deletion strains, locus YLR418C, strain cdc73, active compounds read low
[51] = S. cerevisiae deletion strains, locus YML016C, strain PPZ1, active compounds read low
[52] = S. cerevisiae deletion strains, locus YML032C, strain rad52, active compounds read low
[53] = S. cerevisiae deletion strains, locus YML124C, strain tub3, active compounds read low
[54] = S. cerevisiae deletion strains, locus YMR078C, strain ctf18, active compounds read low
[55] = S. cerevisiae deletion strains, locus YMR223W, strain ubp8, active compounds read low
[56] = S. cerevisiae deletion strains, locus YMR263W, strain SAP30, active compounds read low
[57] = S. cerevisiae deletion strains, locus YMR307W, strain GAS1, active compounds read low
[58] = S. cerevisiae deletion strains, locus YNL067W, strain RPL9B, active compounds read low
[59] = S. cerevisiae deletion strains, locus YNL233W, strain BNI4, active compounds read low
[60] = S. cerevisiae deletion strains, locus YNL250W, strain rad50, active compounds read low
[61] = S. cerevisiae deletion strains, locus YNL271C, strain bni1, active compounds read low
[62] = S. cerevisiae deletion strains, locus YNL298W, strain CLA4, active compounds read low
[63] = S. cerevisiae deletion strains, locus YNL307C, strain MCK1, active compounds read low
[64] = S. cerevisiae deletion strains, locus YNR052C, strain pop2, active compounds read low
[65] = S. cerevisiae deletion strains, locus YOL006C, strain TOP1, active compounds read low
[66] = S. cerevisiae deletion strains, locus YOL012C, strain htz1
[67] = S. cerevisiae deletion strains, locus YOL147C, strain pex11, active compounds read low
[68] = S. cerevisiae deletion strains, locus YOR061W, strain CKA2, active compounds read low
[69] = S. cerevisiae deletion strains, locus YOR069W, strain VPS5, active compounds read low
[70] = S. cerevisiae deletion strains, locus YOR136W, strain idh2, active compounds read low
[71] = S. cerevisiae deletion strains, locus YOR144C, strain elg1, active compounds read low
[72] = S. cerevisiae deletion strains, locus YOR184W, strain ser1, active compounds read low
[73] = S. cerevisiae deletion strains, locus YOR316C, strain cot1, active compounds read low
[74] = S. cerevisiae deletion strains, locus YPL241C, strain CIN2, active compounds read low
[75] = S. cerevisiae deletion strains, locus YPR119W, strain clb2, active compounds read low
[76] = S. cerevisiae deletion strains, locus YPR141C, strain kar3, active compounds read low
[77] = S. cerevisiae deletion strains, locus YPR163C, strain tif3, active compounds read low
[78] = S. cerevisiae deletion strains, locus YPR167C, strain met16, active compounds read low
[79] = S. cerevisiae deletion strains, strain wtn01, active compounds read low
[80] = S. cerevisiae strains, strain wild type, active compounds read low

Measured: normalized growth

COc1c(C(=O)O)ccc2c1CCC(C)(C)O2
active: S. cerevisiae deletion strains, locus YGR229C, strain SMI1, active compounds read low 1.2 [resistant] | [39] 0.922
inactive: [1] 1.03 | [2] 1.02 | [3] 1.01 | [4] 1.09 | [5] 1.13 | [6] 1.02 | [7] 1.07 | [8] 0.976 | [9] 1.03 | [10] 0.999 | S. cerevisiae deletion strains, locus YDR150W, strain NUM1, active compounds read low 1.04 | [11] 1.05 | [12] 0.987 | [13] 0.987 | [14] 0.981 | [15] 1.03 | [16] 0.997 | [17] 0.984 | [18] 1.01 | [19] 0.964 | [20] 1 | [21] 1.06 | [22] 1.06 | [23] 0.994 | [24] 1.06 | [25] 1.02 | [26] 0.982 | [27] 0.987 | [28] 1.02 | [29] 1 | [30] 1.04 | [31] 1.12 | [32] 0.957 | [33] 0.982 | [34] 1.1 | [35] 1.01 | [36] 0.988 | [37] 1.03 | [38] 0.995 | [40] 0.955 | [41] 0.955 | [42] 1.02 | [43] 1.04 | [44] 1.19 | [45] 1.04 | [46] 0.986 | S. cerevisiae deletion strains, locus YLR262C, strain YPT6, active compounds read low 1.22 | [47] 0.989 | S. cerevisiae deletion strains, locus YLR330W, strain CHS5, active compounds read low 1.03 | [48] 1.07 | [49] 1.01 | [50] 1.07 | [51] 1.02 | [52] 0.991 | [53] 0.975 | [54] 0.983 | [55] 1 | [56] 1.01 | [57] 1.03 | [58] 0.992 | [59] 1.08 | [60] 0.956 | [61] 0.995 | [62] 0.993 | [63] 0.989 | S. cerevisiae deletion strains, locus YNL322C, strain KRE1, active compounds read low 1.02 | [64] 0.981 | [65] 1.43 | [66] 0.918 | [67] 0.98 | [68] 1.02 | [69] 1.01 | [70] 0.993 | [71] 0.981 | [72] 1.04 | [73] 0.977 | [74] 1.02 | [75] 0.983 | [76] 0.942 | [77] 0.986 | [78] 0.98 | [79] 1.01 | [80] 1.06

COc1c(C2COc3cc4c(cc3C2=O)CC(O)C(C)(C)O4)ccc2c1CCC(C)(C)O2 (configuration not stated)
inactive: [1] 0.992 | [2] 1.01 | [3] 1.01 | [4] 1.02 | [5] 1.05 | [6] 1.02 | [7] 1.05 | [8] 1.05 | [9] 1.01 | [10] 0.982 | [11] 1.02 | [12] 1.01 | [13] 1.03 | [14] 1.04 | [15] 1.01 | [16] 1.02 | [17] 1.02 | [18] 1.01 | [19] 1.02 | [20] 1.01 | [21] 1.06 | [22] 1.02 | [23] 1.07 | [24] 1.04 | [25] 1.01 | [26] 1.02 | [27] 1 | [28] 1.02 | [29] 1.03 | [30] 1.04 | [31] 1.08 | [32] 1.01 | [33] 1.03 | [34] 1.05 | [35] 0.995 | [36] 1.03 | [37] 1.04 | S. cerevisiae deletion strains, locus YJR043C, strain POL32, active compounds read low 1.01 | [38] 1.01 | [39] 1.01 | [40] 1.01 | [41] 1.01 | [42] 1.01 | [43] 1.04 | [44] 1.11 | [45] 1.02 | [46] 1.01 | [47] 0.997 | [48] 1.04 | [49] 1.03 | [50] 1.08 | [51] 1 | [52] 1.01 | [53] 1 | [54] 1.02 | [55] 1.02 | [56] 1 | [57] 1.13 | [58] 1.01 | S. cerevisiae deletion strains, locus YNL153C, strain GIM3, active compounds read low 1.06 | [59] 1.04 | [60] 1.05 | [61] 1.01 | [62] 1.02 | [63] 1.01 | [64] 1.03 | [65] 1.06 | [66] 0.808 | [67] 1 | [68] 1.01 | [69] 1.01 | [70] 1.02 | [71] 1.01 | [72] 0.971 | [73] 1.01 | [74] 0.99 | [75] 1.02 | [76] 1.01 | [77] 1.03 | [78] 1.04 | [79] 1 | [80] 1.03
